Assay results as given in PubChem BioAssay.
Calls of active or inactive are those of the source.

How the values were obtained:
Albumin (Bos taurus) = Albumin (Bos taurus) (UniProt P02769); test: bovine serum albumin binders on microarray, profiling panel, artefact control for SMM control protein annotation, biochemical, small-molecule microarray, Alexa647 label, 635/667 nm fluorescence (AID 1118); conditions: BSA-A647 binding, fluorescence 635 nm, higher = more signal;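 further: score merges 667 nm emission intensity and signal-to-noise per printed compound spot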
[1] = small-molecule microarray binders of probe aXIP, primary screen, biochemical, NeuroSMM set, 635/667 nm fluorescence (AID 1119); conditions: higher = more signal, called active from +8 up or from −8 down;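 further: probe is the protein aXip251-270 applied at 1 µg/mL to compound-printed slides; binding of probe to printed compounds measured as 667 nm fluorescence plus signal to noise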
[2] = small-molecule binders of probe aNOTCH3, primary screen, biochemical, small-molecule microarray, 635/667 nm fluorescence (AID 1120); conditions: higher = more signal;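 further: probe is a biotin-tagged antibody raised against NOTCH3 rather than NOTCH3 protein; score merges spot fluorescence near 667 nm with spot signal to noise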
[3] = small-molecule binders of probe aNOTCH2, primary screen, biochemical, small-molecule microarray, 635/667 nm fluorescence (AID 1121); conditions: higher = more signal;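 further: score merges feature fluorescence read at 667 nm with its signal to noise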
[4] = molecular target: Carbonic anhydrase 2 (Homo sapiens) (UniProt P00918); test: CAII small-molecule binders, profiling panel, biochemical, small-molecule microarray, Alexa647-labelled CAII (AID 1122); conditions: CAII-A647 binding fluorescence, higher = more signal
[5] = COS7 lysate on small-molecule microarray, probe aHis, 635 nm (AID 1123); conditions: COS7 cell lysate, fluorescence, higher = more signal;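 further: z-score combines 667nm fluorescence intensity with signal-to-noise per printed compound spot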
[6] = compound binding in COS7 lysate, probe aLAP1, primary screen, cell lysate, small-molecule microarray (AID 1124); conditions: probe aLAP1, fluorescence, higher = more signal;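 further: lysate comes from COS7 cells expressing LAP1 and is applied at 0.3 µg/mL; score merges spot fluorescence near 667 nm with signal-to-noise over triplicate slides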
Sam68 (KHDRBS1) = test: Sam68 small-molecule binders, primary screen, biochemical, small-molecule microarray, 635 nm fluorescence (AID 1125); conditions: small-molecule microarray binding, higher = more signal;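 further: score merges 667 nm channel intensity with signal to noise over triplicate slides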
[7] = tested on: Chordin-like protein 2 (CHRDL2); test: CHRDL2 small-molecule binders, primary screen, biochemical, small-molecule microarray, 635 nm fluorescence (AID 1126); conditions: small-molecule microarray binding, fluorescence 635 nm; higher = more signal;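 further: printed compound slides probed with Chrdl2 protein at 4 µg/mL for 1 h at 4 C; score merges 667 nm emission intensity with signal to noise over three replicate slides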
[8] = molecular target: Concanavalin-A (Canavalia ensiformis) (UniProt P02866); test: ConA small-molecule binders, primary screen, artefact control for SMM control protein annotation, biochemical, small-molecule microarray, Alexa647 label, 635 nm (AID 1127); conditions: ConA-A647 binding fluorescence, higher = more signal;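 further: z combines 667 nm emission intensity with signal-to-noise across three replicate slides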
[9] = anti-His antibody binders, primary screen, artefact control for SMM control protein annotation, biochemical, small-molecule microarray, 635 nm fluorescence (AID 1128); conditions: anti-His Alexa647 antibody binding, higher = more signal;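 further: score merges feature fluorescence with signal-to-noise for each printed compound spot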
[10] = tested on: Human papillomavirus type 1a E7 protein (residues 1-88); test: HPV1a E7 small-molecule binders, primary screen, biochemical, small-molecule microarray, residues 1-88, 635 nm (AID 1129); conditions: small-molecule microarray binding, fluorescence 635 nm; higher = more signal
[11] = molecular target: Focal adhesion kinase 1 (Homo sapiens) (UniProt Q05397); test: small-molecule microarray binders of FAK, primary screen, biochemical, 635/667 nm fluorescence, BSA, DTT (AID 1130); conditions: PTK2 binding, 635 nm fluorescence, higher = more signal;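 further: composite of spot emission at 667 nm and signal to noise over triplicate slides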
[12] = tested on: Fibrinogen (Alexa647-labelled); test: fibrinogen binders on compound microarrays, profiling panel, artefact control for SMM control-protein annotation, biochemical, small-molecule microarray, 635/667 nm fluorescence (AID 1131); conditions: fibrinogen-A647 binding fluorescence, higher = more signal;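 further: z-score merges 667 nm fluorescence with per-spot signal-to-noise over triplicate slides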
[13] = molecular target: Follistatin (Homo sapiens) (UniProt P19883); test: follistatin binders on small-molecule microarrays, primary screen, biochemical, small-molecule microarray, 635/667 nm fluorescence (AID 1132); conditions: FST binding, 635 nm fluorescence, higher = more signal
[14] = molecular target: Fibroblast growth factor 2 (Homo sapiens) (UniProt P09038); test: FGF2 binders on small-molecule microarrays, primary screen, biochemical, small-molecule microarray, 635/667 nm fluorescence (AID 1133); conditions: small-molecule microarray binding, FGF2, fluorescence 635/667; higher = more signal
[15] = mitochondrial membrane potential change in A549 cells, profiling panel, cell-based, JC-1 fluorescence, basal, 24 h, 100 nL (AID 1138); conditions: higher = more signal;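 further: A549 lung adenocarcinoma cells under basal conditions with no added stimulus; test concentration not given here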
Lefty1 = Lefty1 binders on small-molecule microarrays, primary screen, biochemical, small-molecule microarray, 635/667 nm fluorescence (AID 1139); conditions: small-molecule microarray binding, fluorescence 635/667; higher = more signal
[16] = tested on: wheat germ agglutinin (Triticum aestivum), Alexa647-labelled; test: wheat germ agglutinin binders on compound microarrays, profiling panel, artefact control for SMM control-protein annotation, biochemical, small-molecule microarray, 635/667 nm fluorescence (AID 1140); conditions: WGA-A647 binding, 635 nm fluorescence, higher = more signal;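 further: score merges 667 nm feature emission with signal to noise over triplicate slides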
[17] = molecular target: Luciferin 4-monooxygenase (Photinus pyralis) (UniProt P08659); test: firefly luciferase enzyme inhibitors, primary screen, biochemical, luminescence, purified enzyme, 2006 set (AID 1141); conditions: SteadyGlo luminescence, 30 min, higher = more signal, called active from +8 up or from −8 down;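 further: cell-free assay with purified firefly luciferase at 100 ng per well in PBS; test concentration not given here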
Chain of Luciferin 4-monooxygenase (Photinus pyralis) (P08659 whole entry, looked up): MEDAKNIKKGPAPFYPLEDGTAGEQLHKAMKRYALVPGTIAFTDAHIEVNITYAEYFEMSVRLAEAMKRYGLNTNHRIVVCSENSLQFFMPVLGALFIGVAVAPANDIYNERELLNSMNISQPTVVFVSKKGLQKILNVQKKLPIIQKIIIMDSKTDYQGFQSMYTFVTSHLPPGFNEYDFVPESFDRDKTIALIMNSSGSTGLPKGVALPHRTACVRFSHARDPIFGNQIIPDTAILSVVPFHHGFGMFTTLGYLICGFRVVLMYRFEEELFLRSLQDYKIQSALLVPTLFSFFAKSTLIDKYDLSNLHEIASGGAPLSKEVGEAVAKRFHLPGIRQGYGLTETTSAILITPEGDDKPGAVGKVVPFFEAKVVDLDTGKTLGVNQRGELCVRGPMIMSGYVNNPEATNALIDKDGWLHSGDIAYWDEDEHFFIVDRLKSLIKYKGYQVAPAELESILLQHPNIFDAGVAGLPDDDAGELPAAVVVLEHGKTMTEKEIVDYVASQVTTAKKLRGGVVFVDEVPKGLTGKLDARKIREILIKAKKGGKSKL

Chain of Concanavalin-A (Canavalia ensiformis) (P02866 whole entry, looked up): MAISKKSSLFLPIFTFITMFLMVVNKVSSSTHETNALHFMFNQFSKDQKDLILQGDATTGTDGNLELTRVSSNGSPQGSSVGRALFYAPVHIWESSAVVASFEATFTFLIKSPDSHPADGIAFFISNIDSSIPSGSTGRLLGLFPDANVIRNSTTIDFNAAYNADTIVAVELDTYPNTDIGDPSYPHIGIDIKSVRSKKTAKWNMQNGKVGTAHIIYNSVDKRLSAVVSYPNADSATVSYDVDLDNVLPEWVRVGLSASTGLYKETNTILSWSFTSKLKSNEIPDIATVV
Chain of Fibroblast growth factor 2 (Homo sapiens) (P09038 whole entry, looked up): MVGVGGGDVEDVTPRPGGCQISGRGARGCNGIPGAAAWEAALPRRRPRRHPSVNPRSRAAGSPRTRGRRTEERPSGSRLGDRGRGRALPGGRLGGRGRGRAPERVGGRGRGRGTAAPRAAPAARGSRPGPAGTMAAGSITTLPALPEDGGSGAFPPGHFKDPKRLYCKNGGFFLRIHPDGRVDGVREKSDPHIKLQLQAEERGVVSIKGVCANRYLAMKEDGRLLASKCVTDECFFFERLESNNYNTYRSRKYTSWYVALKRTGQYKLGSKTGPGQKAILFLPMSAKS
Chain of Focal adhesion kinase 1 (Homo sapiens) (Q05397 whole entry, looked up): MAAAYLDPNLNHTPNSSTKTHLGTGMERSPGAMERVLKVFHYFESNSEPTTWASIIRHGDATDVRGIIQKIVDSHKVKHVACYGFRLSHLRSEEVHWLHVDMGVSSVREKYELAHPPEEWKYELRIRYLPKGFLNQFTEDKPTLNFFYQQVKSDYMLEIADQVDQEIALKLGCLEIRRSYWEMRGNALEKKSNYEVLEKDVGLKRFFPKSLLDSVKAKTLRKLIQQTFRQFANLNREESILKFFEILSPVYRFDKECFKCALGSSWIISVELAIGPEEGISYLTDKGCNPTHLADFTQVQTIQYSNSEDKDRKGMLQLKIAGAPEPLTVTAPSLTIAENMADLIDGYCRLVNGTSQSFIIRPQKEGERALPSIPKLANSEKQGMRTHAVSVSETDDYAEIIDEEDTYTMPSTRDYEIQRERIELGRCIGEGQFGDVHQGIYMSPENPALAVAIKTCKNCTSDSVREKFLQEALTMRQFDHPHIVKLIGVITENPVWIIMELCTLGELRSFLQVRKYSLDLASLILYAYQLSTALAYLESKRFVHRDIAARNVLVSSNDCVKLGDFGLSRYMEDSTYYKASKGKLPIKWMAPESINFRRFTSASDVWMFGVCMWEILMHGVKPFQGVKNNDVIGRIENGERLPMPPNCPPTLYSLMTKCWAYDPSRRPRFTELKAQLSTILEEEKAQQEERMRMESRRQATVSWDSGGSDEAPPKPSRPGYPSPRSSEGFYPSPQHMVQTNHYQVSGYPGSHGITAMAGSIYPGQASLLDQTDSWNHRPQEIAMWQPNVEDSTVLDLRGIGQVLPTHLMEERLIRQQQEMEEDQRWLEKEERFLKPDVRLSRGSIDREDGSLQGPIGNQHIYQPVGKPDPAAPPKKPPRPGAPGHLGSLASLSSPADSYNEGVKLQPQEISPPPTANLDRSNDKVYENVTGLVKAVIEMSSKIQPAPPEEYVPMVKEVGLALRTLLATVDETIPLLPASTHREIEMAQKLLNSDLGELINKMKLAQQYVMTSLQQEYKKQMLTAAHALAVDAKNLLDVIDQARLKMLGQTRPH
Chain of Follistatin (Homo sapiens) (P19883 whole entry, looked up): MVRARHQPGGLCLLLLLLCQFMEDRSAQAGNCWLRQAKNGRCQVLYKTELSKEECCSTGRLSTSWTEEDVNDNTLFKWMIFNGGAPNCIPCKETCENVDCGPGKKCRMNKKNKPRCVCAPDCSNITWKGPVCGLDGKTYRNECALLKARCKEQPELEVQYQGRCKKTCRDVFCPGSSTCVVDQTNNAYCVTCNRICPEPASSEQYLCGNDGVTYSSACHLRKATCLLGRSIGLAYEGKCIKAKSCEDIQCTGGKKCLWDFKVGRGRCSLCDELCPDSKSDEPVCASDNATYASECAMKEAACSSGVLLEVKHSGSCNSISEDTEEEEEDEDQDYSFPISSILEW
Chain of Albumin (Bos taurus) (P02769 whole entry, looked up): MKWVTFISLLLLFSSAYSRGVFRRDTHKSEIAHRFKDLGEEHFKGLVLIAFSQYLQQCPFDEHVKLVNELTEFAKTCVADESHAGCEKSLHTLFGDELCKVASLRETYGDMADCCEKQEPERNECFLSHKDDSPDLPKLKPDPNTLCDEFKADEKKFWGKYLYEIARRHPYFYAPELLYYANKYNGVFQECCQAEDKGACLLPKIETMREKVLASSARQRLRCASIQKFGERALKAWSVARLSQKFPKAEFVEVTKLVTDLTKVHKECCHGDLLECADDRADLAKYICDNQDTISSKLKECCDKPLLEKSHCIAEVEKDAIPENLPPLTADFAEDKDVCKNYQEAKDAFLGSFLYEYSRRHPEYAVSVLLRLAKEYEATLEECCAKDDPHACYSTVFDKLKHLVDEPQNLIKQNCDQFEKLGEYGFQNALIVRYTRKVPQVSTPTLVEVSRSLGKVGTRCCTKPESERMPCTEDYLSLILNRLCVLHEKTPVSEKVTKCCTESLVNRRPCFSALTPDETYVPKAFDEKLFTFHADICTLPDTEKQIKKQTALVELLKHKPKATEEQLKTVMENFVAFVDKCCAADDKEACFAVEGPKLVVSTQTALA

Row | Compound | composite z-score (Albumin (Bos taurus)) | composite Z-score [1] | composite z-score [2] | composite z-score [3] | composite z-score [4] | composite z-score [5] | composite z-score [6] | composite z-score (Sam68 (KHDRBS1)) | composite z-score [7] | composite z-score [8] | composite z-score [9] | composite z-score [10] | composite z-score [11] | composite z-score [12] | composite z-score [13] | composite z-score [14] | z-score [15] | composite z-score (Lefty1) | composite z-score [16] | z-score [17]
1 | C=C[C@H](OC)[C@@H](O)c1ccc(OC)c(O)c1 | 0.985 | -0.272 (inactive) | -0.557 | -0.19 | 0.145 | -0.651 | -0.0037 | -2.47 | -1.01 | -1.9 | -0.495 | -1.4 | -0.833 | -1.99 | -0.857 | 0.598 | 0.793 | -1.82 | -0.609 | -1.1 (inactive)
2 | CCCC=C(CCC)[C@@H](NC(=O)c1ccc(C(=O)OC)cc1)c1ccc(C(=O)OC)cc1 | 0.781 | 0.0466 (inactive) | 0.0847 | 0.0522 | 0.203 | 2.45 | 0.718 | 0.417 | 0.031 | 0.251 | -0.202 | 0.33 | 0.723 | 0.146 | 0.0388 | -1.47 | -0.699 | -0.799 | 0.315 | 1.3 (inactive)
3 | COc1ccc(CCNC(=O)[C@@H]2c3ccccc3C(=O)N(Cc3cc(F)cc(C(F)(F)F)c3)[C@H]2c2ccc(CO)cc2)cc1 | -0.0885 | -0.795 (inactive) | 0.249 | 0.207 | 0.753 | 2.1 | 1.51 | 1.03 | 0.0818 | 0.198 | 0.634 | 0.544 | 0.137 | 0.227 | 1 | 0.409 | 3.34 | -0.192 | 0.871 | -1.13 (inactive)
4 | O=C1OC[C@@H](c2ccccc2)n2cc(/C=C/c3ccccc3)cc21 | -0.456 | 0.597 (inactive) | -0.189 | -0.149 | 0.43 | 0.163 | -0.475 | -1.14 | -0.701 | 0.51 | 0.353 | -0.58 | -0.102 | 0.5 | -0.324 | -0.574 | -0.512 | -0.0599 | -0.328 | 0.287 (inactive)
5 | COc1ccc(NN2C(C(O)c3ccc(F)cc3)C=CC3C(=O)N(C4CCCCC4)C(=O)C32)cc1 (stereo not given) | 0.861 | -0.0189 (inactive) | 0.183 | -0.0161 | 0.649 | 1.39 | 0.0892 | 1.29 | -0.0299 | 1.13 | 0.683 | 1.25 | 0.382 | 0.997 | 1.15 | 0.314 | -0.462 | 0.174 | 1.14 | 0.613 (inactive)
6 | COc1ccc(C(O)C2C=CC3C(=O)N(C)C(=O)C3N2Nc2ccccc2)cc1 (stereo not given) | 0.986 | 0.195 (inactive) | 0.344 | 0.0753 | 0.376 | 2.87 | 0.388 | 1.28 | -0.224 | 1.17 | 0.908 | 1.24 | 0.368 | 0.925 | 0.578 | 0.0159 | 0.436 | -0.341 | 1.08 | -1.17 (inactive)
7 | CC(C)c1ccc(NN2C(C(O)C3=C[C@H]4C[C@@H](C3)C4(C)C)C=CC3C(=O)N(c4ccccc4)C(=O)C32)cc1 (stereo not given in full) | 0.97 | 0.378 (inactive) | 0.333 | 0.248 | 0.662 | 2.04 | 1.09 | 1.17 | 0.4 | 1.12 | 0.57 | 1.07 | 0.0505 | 0.953 | 1.11 | 0.248 | -0.894 | 0.605 | 0.632 | -1.77 (inactive)
8 | Cc1ccc(S[C@]2(C(=O)NC3CC3)CC(=O)N(C3Cc4ccccc4C3)[C@@H]2c2ccc(CO)cc2I)cc1 | -0.15 | -0.216 (inactive) | -0.283 | -0.121 | 0.535 | 0.897 | 1.68 | -0.5 | -0.486 | 0.0714 | 0.447 | 0.275 | -0.3 | 0.484 | 0.0932 | -0.115 | 1.57 | -1.32 | -0.409 | -1.28 (inactive)
9 | CCCCC(=C=CC[C@H](O)c1ccccc1OCCO)CCO | 0.0552 | 0.849 (inactive) | -0.16 | -0.164 | 0.524 | 1.91 | 0.0655 | 0.597 | -0.336 | -0.14 | 2.08 | 0.118 | 0.0679 | -0.472 | 0.689 | 0.749 | -0.378 | 0.342 | -0.298 | 0.207 (inactive)
10 | CC1C2C(CCCO)=CC(C3C(=O)N(C)C(=O)C23)N1Cc1cccc(OC(F)(F)F)c1 (stereo not given) | 1 | -0.0186 (inactive) | 0.126 | 0.0083 | 0.854 | 2.43 | 0.267 | 1.29 | -0.262 | 0.96 | 0.503 | 1.2 | 0.849 | 0.971 | 0.301 | 0.303 | -0.703 | 0.286 | 0.877 | -1.02 (inactive)
